# High-throughput results (PubChem BioAssay)
# PAX8 inh HTS: lowers PAX8-driven luciferase in RMG-I cells. RMG-I TPO-luciferase reporter, SteadyGlo, 24 h. inhibition, % at 12.6 µM. actives 1.2% (n = 360,000). AID 652154;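 active = mean replicate inhibition at least 60% with every replicate also reaching 60%; inconclusive = only one of the two criteria is met; inactive = mean below 60% and not all replicates reaching 60%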;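 note: luciferase light reporting Pax8 driven TPO promoter activity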
# KKLEB tox: reduces viability of KKLEB cystic fibrosis airway cells | KKLEB CF airway cells viability, ATPlite luminescence, overnight; active compounds read low; cells stimulated with P. aeruginosa culture filtrate | actives 0.36% (n = 360,000) | AID 602141 | activity change (cytotoxicity), % at 5 µM;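 active = corrected activity change at or below -50% at 5 µM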
# HIF-2a block: blocks HIF-2a reporter activity; 786-0 RCC cells HIF-2a reporter, luciferase luminescence, overnight; inhibition, % at 18.8 µM; actives 0.72% (n = 360,000);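 active = inhibition of the luminescence signal of 40% or more relative to plate controls, in a single-dose primary screen at 18.75 µM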
# EWS-Fli inh: blocks EWS/Fli oncoprotein-driven transcription; A673 NR0B1-luciferase reporter, viability-normalised; inhibition, % at 12.6 µM; actives 0.67% (n = 350,000);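 active = mean inhibition of at least 50% after viability correction, with every replicate also passing that limit; inconclusive = mean reaches 50% but only one of two replicates passes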;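 note: firefly luciferase signal divided by Alamar Blue viability fluorescence both relative to DMSO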
# CF NFkB block: inhibitors of cystic fibrosis induced NF-kB | KKLEB NF-kB-GFP reporter, PAF-induced, GFP fluorescence overnight | inhibition, % at 5 µM | actives 0.86% (n = 360,000) | AID 588850;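 active = at least 50% inhibition at 5 µM, scaled per plate between neutral and stimulator controls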;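 note: PAF is a Pseudomonas aeruginosa culture filtrate used as stimulus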
# Numbers stand for hits; . = inactive; ? = inconclusive; / = no result shown. A selection: hits, their analogues and other compounds. The true share with any hit is near 2.1%.
SMILES,PAX8 inh HTS,KKLEB tox,HIF-2a block,EWS-Fli inh,CF NFkB block
COc1ccc(-c2ccc3c(c2)[C@@H]2[C@@H](CCN2C(=O)NC2CCCCC2)[C@H](CO)N3C)cc1,81.7,/,/,.,/
COc1ccc(C#Cc2ccc3c(c2)O[C@@H](CN(C)C(=O)NC2CCCCC2)[C@H](C)CN([C@@H](C)CO)S3(=O)=O)cc1,/,/,/,.,/
C[C@@H]1CCCCO[C@H](CN(C)S(C)(=O)=O)[C@@H](C)CN([C@H](C)CO)C(=O)c2cc(N(C)C)ccc2O1,.,/,/,.,/
C[C@H]1CN([C@@H](C)CO)C(=O)Cc2cc(NC(=O)Nc3ccc(C(F)(F)F)cc3)ccc2O[C@H]1CN(C)Cc1ccc(C(=O)Nc2ccccc2N)cc1,/,/,/,79,/
Cc1c(C#N)c(NC(=O)CCl)n(Cc2ccc(F)cc2)c1C,.,-58,.,.,73
CC(=O)N1CCN(c2ccc(NC(=O)c3ccc4c(c3)OCO4)cc2)CC1,.,.,.,/,.
C[C@@H]1CN([C@H](C)CO)C(=O)c2cc(NC(=O)Nc3cccc4ccccc34)ccc2O[C@@H]1CN(C)CC1CCCCC1,/,/,/,70,/
Cc1ccc2c(C)nc(Nc3nc(CSc4nc5ccccc5[nH]4)cc(=O)[nH]3)nc2c1,/,-58,.,.,99
COc1ccc(S(=O)(=O)N(C)C[C@@H]2OCCCC[C@H](C)Oc3ccc(NC(=O)Nc4cccc5ccccc45)cc3C(=O)N([C@@H](C)CO)C[C@H]2C)cc1,.,/,/,.,/
Cc1ccc(C(=O)N2CCN(c3ccc(NC(=O)c4ccc5c(c4)OCCO5)cc3)CC2)cc1,.,.,.,.,.
C[C@@H]1CCCCO[C@H](CN(C)S(=O)(=O)c2ccc(Cl)cc2)[C@H](C)CN([C@H](C)CO)C(=O)c2cc(NS(=O)(=O)c3ccc(Cl)cc3)ccc2O1,.,/,/,.,/
COc1ccc(S(=O)(=O)Nc2ccc3c(c2)C(=O)N([C@@H](C)CO)C[C@@H](C)[C@H](CN(C)Cc2ccc(Cl)c(Cl)c2)OCCCC[C@@H](C)O3)cc1,73,/,/,.,/
O=C1CC[C@@H]2c3[nH]c4ccc(F)cc4c3CCN12,.,/,/,.,/
C[C@H]1CN([C@@H](C)CO)C(=O)c2cccc(NC(=O)Nc3ccc(F)cc3)c2O[C@H]1CN(C)S(=O)(=O)c1ccc(Cl)cc1,67,/,/,.,/
C[C@@H]1CN([C@@H](C)CO)C(=O)Cc2cc(NS(=O)(=O)c3ccc(F)cc3)ccc2O[C@H]1CN(C)C(=O)Nc1cccc2ccccc12,/,/,/,.,/
CN1CCCN=C1COC(=O)C(O)(c1ccccc1)C1CCCCC1 (stereo unspecified),.,-63.7,.,.,.
CCCC1OC2CC3C4CCC5=CC(=O)C=CC5(C)C4C(O)CC3(C)C2(C(=O)O)O1 (stereo unspecified),.,.,.,.,74
O=C([C@H]1[C@H](CO)[C@H]2Cn3c(ccc(-c4ccncc4)c3=O)[C@@H]1N2Cc1ccccc1)N1CCOCC1,.,/,/,.,/
COc1cccc2c1C(=O)c1c(O)c3c(c(O)c1C2=O)C[C@@](O)(C(=O)CO)C[C@@H]3OC1CC(N)C(O)C(C)O1 (stereo partly specified),81.4,.,.,.,.
C=CC[n+]1c(-c2ccc(Cl)cc2Cl)csc1Nc1c(C)n(C)n(-c2ccccc2)c1=O,.,.,.,.,.
Nc1c(N(CCC2=CCCCC2)C(=O)COc2ccc(F)cc2Cl)c(=O)[nH]c(=O)n1Cc1ccccc1,.,.,.,58.2,.
O=C(NCc1ccco1)C1CCCN(S(=O)(=O)c2ccc(Br)cc2)C1 (stereo unspecified),131,.,.,.,.
CC(C)NC(=O)N(C)C[C@H]1OCCCC[C@@H](C)Oc2ccc(NC(=O)c3ccncc3)cc2C(=O)N([C@H](C)CO)C[C@H]1C,.,/,/,.,/
C[C@H](CO)N1C[C@H](C)[C@@H](CN(C)C(=O)C2CCCCC2)OCCCC[C@H](C)Oc2ccc(NC(=O)CCCN(C)C)cc2C1=O,.,/,/,.,/
C[C@@H]1CCCCO[C@H](CN(C)S(=O)(=O)c2ccc(Cl)cc2)[C@H](C)CN([C@@H](C)CO)C(=O)c2cc(NS(=O)(=O)c3ccc(Cl)cc3)ccc2O1,74.3,/,/,.,/
SMILES,PAX8 inh HTS,KKLEB tox,HIF-2a block,EWS-Fli inh,CF NFkB block
Cc1nc2sc(-c3ccccc3)cc2c(=O)n1N,.,.,.,69,.
CCOC(=O)N1CCN(c2c(NCc3ccc(F)cc3)c(=O)c2=O)CC1,.,.,.,57,.
CCOC(=O)N1CCN(c2c(N3CCN(c4ccc(F)cc4)CC3)c(=O)c2=O)CC1,.,.,.,.,.
CSc1ccc(NC(=O)Nc2cc(C)ccn2)cc1,.,.,.,52,.
COc1ccc(-n2c(-c3ccc(Cl)cc3)c[n+]3c2CCc2ccccc2-3)cc1,94,.,.,.,.
COc1ccccc1C(=O)N1CCN(Cc2ccc3c(c2)OCO3)CC1,.,.,.,/,.
CC1CN(CC(O)COC(c2ccccc2)c2ccccc2)CC(C)O1 (stereo unspecified),120,.,.,.,.
[N-]=[N+]=NC1C[C@H](n2ccc(=O)[nH]c2=O)O[C@@H]1CO (stereo partly specified),.,-61,.,.,.
CN1C[C@@H]2[C@H](c3ccccc31)[C@H](CO)N2Cc1ccccc1Cl,109.5,/,/,.,/
Cc1ccc(C(c2cc(Cl)c3cccnc3c2O)N2CCN(C)CC2)cc1 (stereo unspecified),/,.,43,/,.
COc1ccc(NC(=O)N(C)C[C@@H]2Oc3ncc(-c4ccc(C#N)cc4)cc3C(=O)N([C@@H](C)CO)C[C@@H]2C)cc1,/,/,/,.,/
O=C(CSc1nnc(-c2ccccc2)n1Cc1ccccc1)NNC(=O)c1ccccc1O,.,.,.,79,.
N#C/C(=C/c1ccc(N2CCCCCC2)o1)c1ccc(Cl)cc1,/,.,45,/,71
CC(=O)OCC(=O)C1(O)CCC2C3CC(F)C4=CC(=O)CCC4(C)C3C(O)CC21C (stereo unspecified),.,.,.,.,76
O=C(C[C@H]1C[C@@H]2c3cc(NS(=O)(=O)c4ccc(F)cc4)ccc3O[C@@H]2[C@@H](CO)O1)NCc1ccc(Oc2ccccc2)cc1,101,/,/,.,/
Cc1cc(C(=O)O/N=C(\N)c2ccc(C(C)(C)C)cc2)no1,.,.,.,.,.
CN1C(=O)c2cc(NC(=O)Nc3ccccc3F)ccc2OC[C@@H]2O[C@@H](CC(=O)O)CC[C@@H]21,.,/,/,.,/
C[C@H](CO)N1C[C@H](C)[C@@H](CN(C)Cc2ccc(C(F)(F)F)cc2)Oc2c(NC(=O)CCCCCC(=O)Nc3ccccc3N)cccc2C1=O,69,/,/,/,/
O=c1cc(-c2ccccc2Cl)oc2c(NS(=O)(=O)c3cccs3)ccc(O)c12,.,.,.,.,52.1
COc1ccc2cc3[n+](cc2c1O)CCc1cc2c(cc1-3)OCO2,.,/,.,.,/
COc1ccc(S(=O)(=O)Nc2ccc3c(c2)CC(=O)N([C@@H](C)CO)C[C@H](C)[C@H](CN(C)S(=O)(=O)c2c(C)noc2C)O3)cc1,/,/,/,.,/
O=C(N[C@H]1CC[C@H](CCNC(=O)C2CCCC2)O[C@@H]1CO)c1ccccn1,.,/,/,.,/
Cc1ccc2nc(-c3ccc(N)cc3)sc2c1,.,-56.0,.,68.5,.
O=C1C(C=Nc2ccc(F)cc2)=C(O)c2ccccc21,.,.,.,.,.
C[C@@H]1CCCCO[C@H](CN(C)Cc2ccc(C(F)(F)F)cc2)[C@@H](C)CN([C@@H](C)CO)C(=O)c2cc(NC(=O)Nc3ccccc3)ccc2O1,.,/,/,69,/
CN(Cc1ccccc1)C(=O)c1ccc(Nc2nc(C(N)Cc3ccc(C(F)(F)F)cc3)cs2)nc1 (stereo unspecified),86.6,.,.,.,.
